Out of some 69,000 compounds screened, about 8,600 (12%) showed an effect of 50% or more. The sample holds strong results, similar compounds and a random draw of the others, so the mix is not that of the screen.
The molecules below were run on Plasmodium berghei (assay: Screen against P. berghei liver stage (PbLuc), transformed with Luciferase, at 10uM). Details: tested at 10 uM.
Assay type: functional, HepG2

Structure (SMILES)	INHIBITION [%]
CC(C)C[C@@H](CO)n1cc(-c2cncnc2)nn1	28.4
Cc1ccc(OC2(C(=O)O)CCN(C(=O)CCc3ccco3)CC2)cn1	34.4
COc1ccccc1CC(=O)NS(=O)(=O)c1ccc(C#N)cc1	15.6
C=C(C)C(=O)N1CCC(C(=O)c2cc(C)cnc2N)CC1	68.8
COc1ccc(NC(=O)CCN2CC=C(c3cnn(C)c3)CC2)c(C)c1	11.5
Cc1cccc(NC2CCN(C(=O)Nc3cc(F)ccc3F)CC2)n1	-7.35
CCC1(CC)Cc2ccccc2-c2nc(CN(C)C)nc(O)c21	53.7
Cc1nccn1-c1cccc(N2CCC(OCC3CCCCO3)CC2)n1 (stereo not given)	95.9
CN(C)c1nc2c(c(N3CCCC3)n1)CCN(C(=O)c1ccc[nH]1)CC2	34.5
O=C(CN1CCCC1Cn1cncn1)NCCC1=CCCCC1 (stereo not given)	27.6
O=C1CC[C@H]2[C@H](CCN2C(=O)C2CCCO2)N1Cc1cccnc1 (stereo not given in full)	5.96
CC(=O)N1CCCC(c2nccnc2-c2ccc(CO)cc2)C1 (stereo not given)	20.2
CCCOc1ccc(C(=O)N2CCN3CCNC(=O)C3C2)cc1Cl (stereo not given)	18.7
CC(=O)N1N=C(c2ccco2)OC1C(=O)NCC(C)C (stereo not given)	-4.32
COc1ccc2c(c1)C(=O)NC1(CC2)CCN(Cc2ccc(F)cc2)C1 (stereo not given)	13.621
COc1cc(C)nc(N2CCN(C(=O)CN(C)C3CC3)CC2)n1	-3.18
CC(C)NC(=O)Nc1ccc(CS(C)(=O)=O)cc1	28.3
CCOC(=O)CNC(=O)c1cc(-c2ccccc2)nc2ncnn12	-5.22
Cc1cc(C(=O)N2CCc3nnc(N)cc3C2)c(C)n1-c1cccnc1	11.8
CNC(=O)CCc1cc(C2CCCN2C(=O)CO)nc(C)n1 (stereo not given)	29.4
CCOc1ccc(NC(C)=O)cc1S(=O)(=O)Nc1ccon1	7.83
CC(C)C1CCCN1C(=O)Nc1ccc(=O)n(C)c1 (stereo not given)	-22.1
Cc1ccccc1CC1(CO)CCCN(c2ncncc2C(C)C)C1 (stereo not given)	68.4
COc1ccc(CN(C)C(=O)CN2CC(n3cc(C)cn3)C2)cc1F	17.1
O=C(CSCC1CC1)N1CCCC2(CCC(=O)N(CC3CC3)C2)C1 (stereo not given)	32.1
O=C(NCc1ccc(F)cc1)NCC(O)(c1cccs1)C1CC1 (stereo not given)	-11.8
CCS(=O)(=O)N1CCC2(CC(=O)N(c3cnn(C)c3)C2)C1 (stereo not given)	-13.7
COCCO[C@H]1CCN(C(=O)c2ccoc2C)[C@H]1Cc1cnn(C)c1	14.1
CCn1c(=O)n(CCC(=O)N(C)Cc2ccc(C)o2)c2ccccc21	15.4
COCCN(Cc1ccoc1)C(=O)c1ccccc1Cl	-33.2
